This is an account of results in PubChem BioAssay (NCATS).

Results filed as inconclusive are left out. The source made the active and inactive calls. Calls come from the whole dose curve; as a rule, active = well fitted cell-killing curve with a large enough effect; inconclusive = small, poorly fitted or top-dose-only effect, or effect the other way; inactive = no such curve, though single readings can be large or run the other way.
Potency is the fitted concentration of half-maximal effect.

A short description of the assay: Quantitative High-Throughput drug screen in 47 multiple myeloma cell lines against the NCATS MIPE library collection: OCIMY7_PLB cell viability assay (AID 1918987). Note: nearly all actives have a fitted effect of over 65% in size. The following applies: OCI-MY7 myeloma viability, CellTiter-Glo ATP, 48 h; viability (% of DMSO): at 45.8 µM (top of the series). The source says:
PI: Beverly A. Mock Ph.D.
Laboratory of Cancer Biology and Genetics,
Center for Cancer Research, National Cancer Institute,
National Institute of Health, Bethesda, Maryland
Drug resistance and disease progression are common in multiple myeloma (MM) patients, underscoring the need for new therapeutic combinations. […] We hypothesized that effective combinations would reduce MYC expression and enhance p16 activity. […] These preclinical data identify potentially useful drug combinations for evaluation in drug-resistant MM and reveal potential mechanisms of combined drug sensitivity.
Described herein is the primary MIPE qHTS used to cherrypick compounds. Validated compounds were then further tested for potential synergistic activiy.
[1] Peat TJ, Gaikwad SM, Dubois W, Gyabaah-Kessie N, Zhang S, Gorjifard S, Phyo Z, Andres M, Hughitt VK, Simpson RM, Miller MA, Girvin AT, Taylor A, Williams D, D'Antonio N, Zhang Y, Rajagopalan A, Flietner E, Wilson K, Zhang X, Shinn P, Klumpp-Thomas C, McKnight C, Itkin Z, Chen L, Kazandijian D, Zhang J, Michalowski AM, Simmons JK, Keats J, Thomas CJ, Mock BA. Drug combinations identified by high-throughput screening promote cell cycle transition and upregulate Smad pathways in myeloma. Cancer Lett. 2023 Aug 1;568:216284. doi: 10.1016/j.canlet.2023.216284. Epub 2023 Jun 24. PMID: 37356470; PMCID: PMC10408729.
SEQUENCE No. (e.g., 1, 2, 3, etc.); […] (e.g., Cells, Incubation, Reagent, etc.); VALUE and DESCRIPTION.
1; Cells; 5 uL; white, solid bottom 1536-well Greiner assay plate.
2; Compounds; 23 nL; Kalypsis pin tool (Wako USA) equipped with a 1536-well pin head to transfer to the assay plates.
3; Incubation; 48 hours; 37C incubation.
4; Reagent;5uL; CellTiter Glo (Promega).
5; Detector; 425V; Luminescence; Viewlux PerkinElmer.
NOTES (numbers refer to Sequence numbers above)
1. The cell-based screening methods employed in this study were like those previously published. Briefly, the corresponding myeloma cell lines were screened in 1,536-well plates with 500 cells, 5-uL per well for inhibition of cell viability (assessed by measuring ATP levels with CellTiterGlo).
2. NCATS MIPE 4.0 library of approved and investigational drugs were added using the Kalypsis pin tool. Wells treated with DMSO only for 100% viability and media only for 0% viability were used as controls.
3. The assay plates were covered and incubated for 48 hours in a 37C, 5% CO2 incubator with controlled humidity.
4. After 48 hours, CellTilter-GloTM luminescent substrate mix (Promega) reagent was added to the assay plate and plates we incubated for 5 min at room temperature.
5. Signal was measured as median relative luminescence units on a ViewLux (PerkinElmer) multiplate reader.
[1] Heske CM, Davis MI, Baumgart JT, Wilson K, Gormally MV, Chen L, Zhang X, Ceribelli M, Duveau DY, Guha R, Ferrer M, Arnaldez FI, Ji J, Tran HL, Zhang Y, Mendoza A, Helman LJ, Thomas CJ. Matrix Screen Identifies Synergistic Combination of PARP Inhibitors and Nicotinamide Phosphoribosyltransferase (NAMPT) Inhibitors in Ewing Sarcoma. Clin Cancer Res. 2017 Dec 1;23(23):7301-7311. doi: 10.1158/1078-0432.CCR-17-1121. Epub 2017 Sep 12. PMID: 28899971; PMCID: PMC6636827.
In general terms: Cellular ATP, detected with luciferase, serves as a proxy for viable cell number.
As to `O=C(NC1CCOCC1)c1ccc(-c2cc(-c3cn[nH]c3-c3ccccn3)ccn2)cc1`, the “viability (% of DMSO)” value was 139% (inactive). On to `Oc1ccc(C2=Cc3ccc(O)cc3OC2)cc1`, for which the Potency was 1.32 µM (active). The same measure, in the same setting: to `CC(C(=O)O)c1ccc(-c2ccccc2)c(F)c1` (stereo not given) belongs 14.8 µM (active); to `O=C(O)CCC1CCC(c2cc(F)ccc2F)(S(=O)(=O)c2ccc(Cl)cc2)CC1` (stereo not given), 2.64 µM (active); to `CNC(=O)c1ccccc1Sc1ccc2c(C=Cc3ccccn3)n[nH]c2c1`, 2.64 µM (active). Regarding `COc1cc(Nc2ncc(F)c(Nc3ccc4c(n3)NC(=O)C(C)(C)O4)n2)cc(OC)c1OC`, the Potency is 0.743 µM (active).

Take `COc1cc(NC(=O)c2ccc(-c3ccc(Cl)cc3)o2)cc(OC)c1`: the Potency was 3.32 µM (active). Turning to `OC[C@H]1O[C@@H](n2cnc3c2NC=NC[C@@H]3O)C[C@H]1O`, the Potency is 23.5 µM (active). `CO[C@@H](C(=O)N1Cc2[nH]nc(NC(=O)c3ccc(N4CCN(C)CC4)cc3)c2C1)c1ccccc1`: the Potency is 0.332 µM (active).

In the case of `CC(C)n1nc(-c2ccc3oc(N)nc3c2)c2c(N)ncnc21`, the Potency is 2.64 µM (active). On the same count and under the same terms, as for `Cc1nc(N)sc1-c1ccnc(Nc2ccc(N3CCOCC3)cc2)n1`, the figure is 1.05 µM (active); as for `CO[C@H]1C[C@@H]2CC[C@@H](C)[C@@](O)(O2)C(=O)C(=O)N2CCCC[C@@H]2C(=O)O[C@H]([C@H](C)C[C@@H]2CC[C@H](OC(=O)C(C)(CO)CO)[C@H](OC)C2)CC(=O)[C@H](C)C=C(C)[C@@H](O)[C@@H](OC)C(=O)[C@H](C)C[C@H](C)C=CC=CC=C1C`, 14.8 µM (active); as for `Cc1c(O)cccc1C(=O)N[C@@H](CSc1ccccc1)[C@H](O)CN1C[C@H]2CCCC[C@@H]2C[C@@H]1C(=O)NC(C)(C)C`, 14.8 µM (active). Same read-out and setting: as for `CN(C)Cc1ccc(-c2nc3cccc4c3n2CCNC4=O)cc1`, the figure is 8.33 µM (active).

Consider `CO[C@H]1C=CC=C(C)C(=O)NC2=CC(=O)C(NCCN(C)C)=C(C[C@@H](C)C[C@H](OC)[C@@H](O)[C@@H](C)C=C(C)[C@@H]1OC(N)=O)C2=O`, for which the Potency is 0.0662 µM (active).

`COc1cc2ncnc(Nc3ccc(F)c(Cl)c3)c2cc1OCCCN1CCOCC1`: the Potency is 1.08 µM (active). For the molecule `C[N+](C)(C)CC(=O)O`, the “viability (% of DMSO)” value is 126% (inactive). As to `O=c1c(-c2ccc(O)cc2)coc2cc(OC3O[C@H](CO)[C@H](O)[C@H](O)[C@H]3O)cc(O)c12` (stereo not given in full), the Potency is 1.48 µM (active). Same read-out and setting: as for `COc1ccc2c(Oc3ccc(NC(=O)c4c(C)n(CC(C)(C)O)n(-c5ccccc5)c4=O)cc3F)ccnc2c1`, the figure is 16.6 µM (active). Consider `O=C(OCC#CCSc1nnc(-c2cccc3ccccc23)o1)c1cc2ccccc2s1`, for which the “viability (% of DMSO)” value is 118% (inactive). In the case of `Clc1cc(Cl)cc(CNc2ncncc2-c2ccc3c(c2)OCO3)c1`, the Potency was 4.69 µM (active). As to `O=C(CCCCCCC(=O)Nc1ccccc1)NO`, the Potency was 2.35 µM (active).

Turning to `CC(=O)O[C@]1(C(C)=O)CC[C@@H]2[C@@H]3C[C@H](C)C4=CC(=O)CC[C@]4(C)[C@H]3CC[C@@]21C`, the Potency was 23.5 µM (active). On the same count and under the same terms, as for `Nc1ncnc2ccccc12`, the figure is 14.8 µM (active); as for `CC(=O)Oc1cc2c(s1)CCN(C(C(=O)C1CC1)c1ccccc1F)C2` (stereo not given), 0.935 µM (active); as for `CCCCCNC(=O)N1CCC(CN(Cc2ccc(Cl)cc2)Cc2ccc([N+](=O)[O-])s2)C1` (stereo not given), 16.6 µM (active). The same measure, in the same setting: as for `COc1cccc2c1CCCC2CCCN1CCN(C2CCCCC2)CC1` (stereo not given), the figure is 13.2 µM (active); as for `CC(=O)N(C)C1(c2ccccc2)CCN(CCC[C@]2(c3ccc(Cl)c(Cl)c3)CCCN(C(=O)c3ccccc3)C2)CC1`, 14.8 µM (active). On the same count and under the same terms, as for `CCOC(=O)C1=C(N)Oc2ccc(Br)cc2C1C(C#N)C(=O)OCC` (stereo not given), the figure is 7.43 µM (active); as for `COc1ccc(Cc2nccc3cc(OC)c(OC)cc23)cc1OC`, 18.7 µM (active). As to `CO[C@H]1C=CO[C@@]2(C)Oc3c(C)c(O)c4c(O)c(c5c(c4c3C2=O)NC2(CCN(CC(C)C)CC2)N=5)=NC(=O)C(C)=CC=C[C@H](C)[C@H](O)[C@@H](C)[C@@H](O)[C@@H](C)[C@H](OC(C)=O)[C@H]1C`, the Potency is 4.18 µM (active). Same read-out and setting: as for `CN1CCN(CCOc2cc(OC3CCOCC3)c3c(Nc4c(Cl)ccc5c4OCO5)ncnc3c2)CC1`, the figure is 18.7 µM (active); as for `NC(=O)c1cnc(-c2ccc(C3(N)CCC3)cc2)c(-c2ccccc2)c1`, 1.87 µM (active). The same measure, in the same setting: to `CC(C)C(=O)Nc1ncc(-c2cc(C(F)F)nn2-c2c(Cl)cccc2Cl)s1` belongs 16.6 µM (active); to `Nc1nc(F)nc2c1ncn2[C@@H]1O[C@H](COP(=O)(O)O)[C@@H](O)[C@H]1O`, 18.7 µM (active); to `O=C(NCc1ccccc1)c1csc(Nc2ccncn2)n1`, 8.33 µM (active).

On to `O=C1C(Cl)=C(NCCN2CCOCC2)C(=O)c2ncccc21`, for which the Potency is 3.32 µM (active).

For the molecule `COCCOc1nc(-c2ccc(Cl)c(Cl)c2)n(-c2ccc(NC(=O)CCl)cc2)n1`, the Potency is 16.6 µM (active).

Turning to `CC(C)OC(=O)C(C)(C)Oc1ccc(C(=O)c2ccc(Cl)cc2)cc1`, the “viability (% of DMSO)” value was 269% (inactive). For `CN[C@@H](C)C(=O)N[C@H]1CN(C(=O)CC(C)C)CC[C@H]2CC[C@@H](C(=O)NC(c3ccccc3)c3ccccc3)N2C1=O`, the Potency was 10.5 µM (active).
